The results in this text go back to PubChem BioAssay AID624267 (The Scripps Research Institute Molecular Screening Center, 2012).

Among all 360,000 compounds or so, about 1,400 (0.39%) were called active. Many of the other results were omitted from the sample, so actives are more common in it than they were. Values without a mark were called inactive. Rule as the data show it: active = inhibition above about 21%; inactive = the rest.

Sequence of Receptor-interacting serine/threonine-protein kinase 2 (Homo sapiens) (O43353 whole entry, looked up): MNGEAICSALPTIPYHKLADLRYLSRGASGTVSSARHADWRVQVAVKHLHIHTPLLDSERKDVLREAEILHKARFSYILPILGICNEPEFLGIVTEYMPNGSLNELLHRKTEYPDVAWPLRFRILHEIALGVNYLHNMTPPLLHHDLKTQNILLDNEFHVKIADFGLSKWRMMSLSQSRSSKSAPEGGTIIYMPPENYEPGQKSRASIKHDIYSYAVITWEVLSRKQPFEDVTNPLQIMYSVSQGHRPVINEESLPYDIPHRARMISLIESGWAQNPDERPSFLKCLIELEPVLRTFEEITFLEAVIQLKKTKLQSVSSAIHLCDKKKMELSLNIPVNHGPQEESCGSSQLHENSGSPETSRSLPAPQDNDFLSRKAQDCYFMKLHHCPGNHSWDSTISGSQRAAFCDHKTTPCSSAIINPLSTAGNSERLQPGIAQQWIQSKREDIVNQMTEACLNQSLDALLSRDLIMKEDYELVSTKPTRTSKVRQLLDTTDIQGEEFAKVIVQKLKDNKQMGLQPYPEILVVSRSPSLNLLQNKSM

This test addresses Receptor-interacting serine/threonine-protein kinase 2 (Homo sapiens) (UniProt O43353). Put plainly: NOD2-RIPK2 binding disruptors in cells, primary screen, fluorescence, CHO cells, BLA complementation (AID 624267).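 Also: 0% = vehicle only and 100% = reference blocker.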 The note with it: CHO BLA complementation NOD2-RIPK2, CCF4 ratio; at 4.98 µM; stronger effect = higher value.
As usually defined, the inhibition is the change of the read-out against control, counted positive when it falls. As for `Cc1cc(C)nc(NC(=O)Nc2ccccc2C(F)(F)F)n1`, the inhibition was 7.62%.

In the case of `COCCCNC(=S)N1CCCC(c2nc3cc(C)c(C)cc3[nH]2)C1` (configuration not stated), the inhibition is -3.68%.

Regarding `COCCN(C(=O)CSCc1ccc(C)cc1)c1c(N)n(CC(C)C)c(=O)[nH]c1=O`, the inhibition is -4.76%.

In the case of `CC(C)Oc1ccc(C2NC(=O)NC2=O)cc1` (configuration not stated), the inhibition is -8.11%.

In the case of `CC(Oc1ccccc1)C(=O)Nc1oc(-c2ccco2)c(-c2ccco2)c1C#N` (configuration not stated), the inhibition was -14.4%.

Take `CCCc1ccc(-c2csc(NC(=O)Cc3cccs3)n2)cc1`: the inhibition was 21.1% (active).

`COC(=O)N1CN(C(=O)OC)CN(C(=O)OC)C1`: the inhibition was -12.2%.

On to `O=C(NN1C(=O)C2C3C=CC(O3)C2C1=O)c1ccncc1` (configuration not stated), for which the inhibition was -1.04%.

For the compound `Cc1ccc(NC(=O)Cn2sc3ccccc3c2=O)cc1`, the inhibition was 22.1% (active).

Consider `O=C(c1ccc(O)cc1)c1ccc(C(=O)O)c(C(=O)O)c1`, for which the inhibition was 7.45%.

Regarding `O=C(Nc1ccc(CSc2ccccc2)cc1)c1ccc(CN2CCOCC2)cc1`, the inhibition was -2.26%.

`COc1cc(/C=C(\C#N)c2nc3c(s2)CC(C)CC3)ccc1O` (configuration not stated): the inhibition is 23.2% (active).

`NC(=O)NC(=O)C(OC(=O)CCNS(=O)(=O)c1ccccc1)c1ccccc1` (configuration not stated): the inhibition was -7.31%.

For the compound `CNC(=O)n1ccc(C(=O)N2CCCCC2)n1`, the inhibition is 1.22%.

For `O=C(O)COc1ccc(/C=N/O)cc1Br`, the inhibition was 11.6%.

On to `COCCCNC(=O)CN1CCN(Cc2ccccc2Cl)C1=O`, for which the inhibition is 5.43%.

Consider `CCOC(=O)C1=C(c2ccccc2)NC(=O)NC1c1cc(OCC)c(O)c([N+](=O)[O-])c1` (configuration not stated), for which the inhibition was 6.34%.

With `Cc1ccc(S(=O)(=O)n2cnc3ccccc32)c(C)c1`, the inhibition is 3.17%.

Consider `O[C@H]1CN(Cc2cccs2)[C@@H](c2ccc(Cl)cc2)C[C@@H]1n1cc(C2CC2)nn1`, for which the inhibition was 5.68%.

As for `COc1ccc(CCNS(=O)(=O)c2ccc(F)cc2)cc1OC`, the inhibition is -9.46%.

As for `Fc1ccc(N2N=C(c3cccs3)CC2c2ccco2)c(F)c1` (configuration not stated), the inhibition was -13.7%.

Consider `O=C(NN=Cc1ccc(N2CCOCC2)cc1)c1cc2ccccc2cc1O`, for which the inhibition was 30.5% (active).

For the compound `CCN(CCO)C(=S)Nc1cc(C(=O)OC)ccc1C(=O)OC`, the inhibition was -1.65%.

As to `FC(F)Oc1ccccc1C1CC(c2ccc(Br)s2)Nc2ncnn21` (configuration not stated), the inhibition was -2.05%.

As to `Cc1csc(NC(=O)C2CCCN2C(=O)OCC(C)C)n1` (configuration not stated), the inhibition is -2.47%.

On to `O=C(CN1C(=O)NC2(CCCCC2)C1=O)N1CCN(C(=O)c2cccs2)CC1`, for which the inhibition is -8.73%.

For the compound `Cc1cccc(-n2ncc(Cl)c(Cl)c2=O)c1`, the inhibition is 32.6% (active).

For the compound `O=C(O)/C=C/C(=O)NNc1ccc([N+](=O)[O-])cc1`, the inhibition was -11.2%.

Turning to `O=C(CSc1ncn[nH]1)Nc1nc(-c2cccc([N+](=O)[O-])c2)cs1`, the inhibition is 21.5% (active).

Take `O=C(CSc1ncn[nH]1)Nc1nsc(-c2ccccc2)n1`: the inhibition is 1.03%.

On to `Brc1ccc(C2=CC(c3ccco3)n3ncnc3N2)cc1` (configuration not stated), for which the inhibition is 24.6% (active).

As to `Cc1cc(C)n2nc(C(=O)OCC(=O)N(CCC#N)c3ccc(F)cc3)nc2n1`, the inhibition is 5.67%.

For `O=C(CN1CCc2cc3c(cc2C1)OCCCO3)Nc1ccccc1`, the inhibition was -9.22%.

On to `O=C(c1cccc(-n2cccc2)c1)N1CCN(S(=O)(=O)c2ccc(F)cc2)CC1`, for which the inhibition is -0.82%.

For `COC(=O)Cc1cc(=O)oc2c(C)c(O)ccc12`, the inhibition was 33.2% (active).

Take `CC(OC(=O)c1cc2ccccc2o1)C(=O)Nc1ccc(N2CCOCC2)cc1` (configuration not stated): the inhibition was -6.36%.

Take `Cc1cccc(OC(C)C(=O)N2CCc3ccccc3C2)c1` (configuration not stated): the inhibition is -10.7%.

`CC1=C(C(=O)OC2CCCCC2)C(c2cccnc2)n2ncnc2N1` (configuration not stated): the inhibition is 7.46%.

`COc1ccc(C)cc1NC(=S)Nc1ccccc1SC`: the inhibition is -5.8%.

Regarding `CC(C)(C)C(=O)/C(C#N)=C/c1ccc(O)cc1`, the inhibition was -19.2%.

Regarding `Cn1nnnc1SCC(=O)NNC(=O)c1ccc(Br)cc1`, the inhibition is -2.01%.

In the case of `O=[N+]([O-])c1ccc(N2CCN(c3ccc(O)cc3)CC2)c(Cl)c1`, the inhibition is -4.55%.

For `COc1cc2[nH]c(O)c(C=O)c2cc1OC`, the inhibition was -11.7%.

With `O=S(=O)(c1ccccc1)N(Cc1cccc(F)c1)c1ccccc1`, the inhibition is -10.2%.

With `CCCCN(CCCC)CCCNC(=O)CN1C(=O)COc2ccc(S(=O)(=O)N3CCC(C)CC3)cc21`, the inhibition is -2.68%.

Consider `CN1CCN(/N=C/c2ccc(-c3ccc([N+](=O)[O-])cc3)o2)CC1`, for which the inhibition is 21.4% (active).

`COc1cc(/C=N/NC(=O)Nc2ccccc2)ccc1OCCOc1ccccc1C`: the inhibition is 9.59%.

As for `O=C(CCNc1n[nH]c(=O)[nH]c1=O)N/N=C\c1ccc(Br)cc1`, the inhibition was -5.19%.

Turning to `Cc1ccc(NS(=O)(=O)c2ccc(C(=O)NCCCN3CCOCC3)cc2)cc1`, the inhibition was -3.35%.

`Cc1cccc(NC(=O)Cn2c(=O)n(Cc3ccccc3)c(=O)c3c(C)c(C)sc32)c1`: the inhibition is -1.85%.

As for `CCOC(=O)C1=C(C)NC2=C(C(=O)CC(C)(C)C2)C1c1ccsc1` (configuration not stated), the inhibition is 2.36%.

Turning to `Cc1ccc(S(=O)(=O)N2CCN(C(=O)c3cc(S(=O)(=O)N4CCOCC4)ccc3F)CC2)cc1`, the inhibition was -18.2%.

`CCCc1cc(=O)oc2c(C)c(OCC(=O)Nc3ccccn3)ccc12`: the inhibition was -2.73%.

Turning to `COc1ccc(C(C(=O)NCc2ccccc2)n2c(=O)c(-c3ccccc3)nc3ccccc32)cc1` (configuration not stated), the inhibition was -6.05%.

In the case of `Cc1ccc(S(=O)(=O)N2CCN=C2SCc2c(F)cccc2Cl)cc1`, the inhibition was 4.62%.

On to `COc1ccccc1N1N=C(c2cccs2)CC1c1ccccc1` (configuration not stated), for which the inhibition is 49.9% (active).

Turning to `COc1cc(S(=O)(=O)Nc2ncn[nH]2)ccc1Cl`, the inhibition is 3.73%.

On to `O=C1C(=O)N(CC2COc3ccccc3O2)c2ccccc21` (configuration not stated), for which the inhibition is 22.5% (active).

For `COc1ccc(C2=CC(c3cccc(OC)c3)n3nnnc3N2)cc1` (configuration not stated), the inhibition was 26.8% (active).

As for `COC(C)(C)[C@]12CC(O)(C(C)C)ON1[C@H]1CCCCC1N2O` (some centres not stated), the inhibition was -0.99%.

For `COc1cc(C=NC2CCCCC2)ccc1O`, the inhibition is 0.2%.

As for `Cc1nnc(SCC(=O)Nn2cnnc2)s1`, the inhibition was 34.9% (active).

In the case of `COc1ccc(C[C@H]2CN3C(=NC[C@H]3C)N2CCNC(=O)CCC2CCCCC2)cc1`, the inhibition was -3.4%.

Regarding `O=C(CN1C(=O)NC2(CCCCCC2)C1=O)NCc1cccs1`, the inhibition is 5.08%.

For the compound `CC(C)CC(=O)N=C1SC2CS(=O)(=O)CC2N1CCc1ccccc1` (configuration not stated), the inhibition was -9.18%.

As to `CC(C)N1C(=O)c2ccccc2NC(=O)C1C(=O)NCc1cccs1` (configuration not stated), the inhibition is -11.7%.

On to `O=[N+]([O-])c1ccc(Oc2ccc(F)cc2Br)c2ccncc12`, for which the inhibition is -1.06%.

As to `COc1ccc(-c2nc3n(c2Br)CCC3)cc1`, the inhibition is -7.99%.

With `COc1ccc(NC(=O)/C(Cl)=C(/Cl)S(=O)Cc2ccc(C)cc2)cn1` (configuration not stated), the inhibition is 95.1% (active).

For `O=C(Oc1ccccc1Cl)c1ccc(N2CCOCC2)c([N+](=O)[O-])c1`, the inhibition was 1.05%.

As to `CCCCn1nnnc1C1(C)CCC(=O)N1Cc1ccc(OC)c(OC)c1` (configuration not stated), the inhibition was -13.3%.

On to `O=C(Cc1cccs1)Nc1ccc([N+](=O)[O-])cc1`, for which the inhibition is 3.09%.

Consider `C=CCn1cc(-c2cccc(C(F)(F)F)c2)cc(C#N)c1=O`, for which the inhibition is 0.01%.

Take `Cc1nnc(NC2=NCCCCC2)o1`: the inhibition was -2.4%.

Consider `CC[C@H]1CN2CCc3cc(OC)c(OC)cc3[C@@H]2C[C@@H]1C[C@H]1NCCc2cc(OC)c(OC)cc21`, for which the inhibition was 23.9% (active).

Consider `CC(=O)N1c2ccccc2N(Cc2ccc([N+](=O)[O-])cc2)C(=O)C1(C)C`, for which the inhibition was -3.82%.

Turning to `Cc1cccc(C)c1NC(=O)CCS(=O)(=O)c1cccc2nsnc12`, the inhibition was 7.27%.

Turning to `O=C(/C=C/c1ccc(Cl)c([N+](=O)[O-])c1)c1ccc(O)cc1`, the inhibition is 28.9% (active).

As to `CCOC(=O)C1(Cc2cccc(OC)c2)CCN(Cc2csc(C(C)=O)c2)CC1`, the inhibition is -2.05%.

Regarding `COCCCN(C(=S)Nc1c(C)cc(C)cc1C)C(C)c1ccncc1` (configuration not stated), the inhibition is -3.93%.

With `Cc1cccc(COc2ccccc2/C=N/Nc2ccc([N+](=O)[O-])cc2)c1`, the inhibition was 31.1% (active).

Regarding `Cn1c(Cc2cccc3ccccc23)nnc1SCC(=O)N1CCN(c2cccc(Cl)c2)CC1`, the inhibition was 2.05%.

Turning to `COC(=O)c1ccc(C2NC(=O)NC(C)=C2C(=O)N(C)C)cc1` (configuration not stated), the inhibition was -10%.

As to `CCc1cccc(C)c1NS(=O)(=O)c1c(C)nc2sccn2c1=O`, the inhibition is 6.35%.

In the case of `COc1cc(C)c(C(C)C)cc1S(=O)(=O)n1ccnc1`, the inhibition was -1.8%.

Turning to `COc1ccc(CNC(=O)CN2CCC(n3nnc4cc(F)ccc43)CC2)cc1`, the inhibition was -4.66%.

For `Cc1cc(NC(=O)CN2CCC(O)(c3cccc(F)c3)CC2)no1`, the inhibition was -7.88%.

`COc1ccccc1CSc1ncc(-c2ccc([N+](=O)[O-])cc2)[nH]1`: the inhibition was 29.2% (active).

On to `Nc1c(-c2cccc(Cl)c2)cnn1-c1cccc([N+](=O)[O-])c1`, for which the inhibition was -0.26%.

For `CN(C)/C=C(/C(=O)c1ccccc1)S(=O)(=O)c1ccc(Cl)cc1`, the inhibition was 10.5%.

Consider `O=C(NNC(=O)C1CCC1)c1ccccc1`, for which the inhibition is -5.53%.

As for `NC(=O)COc1ccccc1C(=O)NC12CC3CC(CC(C3)C1)C2`, the inhibition was 2.45%.
